Reference: PubChem BioAssay AID1964107 (National Center for Advancing Translational Sciences (NCATS), 2024)
Out of some 31,000 compounds screened, about 360 (1.2%) were called active. Not shown: some 8% with an inconclusive outcome. The full list was thinned out, with actives kept by preference. Unmarked numbers belong to inactive results. Calls come from the whole dose curve.

molecular target: Polyprotein P1234 (Chikungunya virus (strain S27-African prototype)) (UniProt Q8JUX6); assay: Primary qHTS for inhibitors of NSP2Pro chikungunya virus (CHIKV); settings: FRET peptide cleavage, fluorescence 1 h; series mostly up to 24.9 µM; activity change, negative = inhibition: at the top concentration; note: nearly all actives have a fitted effect of over 60% in size
Sequence (Q8JUX6 whole entry, looked up): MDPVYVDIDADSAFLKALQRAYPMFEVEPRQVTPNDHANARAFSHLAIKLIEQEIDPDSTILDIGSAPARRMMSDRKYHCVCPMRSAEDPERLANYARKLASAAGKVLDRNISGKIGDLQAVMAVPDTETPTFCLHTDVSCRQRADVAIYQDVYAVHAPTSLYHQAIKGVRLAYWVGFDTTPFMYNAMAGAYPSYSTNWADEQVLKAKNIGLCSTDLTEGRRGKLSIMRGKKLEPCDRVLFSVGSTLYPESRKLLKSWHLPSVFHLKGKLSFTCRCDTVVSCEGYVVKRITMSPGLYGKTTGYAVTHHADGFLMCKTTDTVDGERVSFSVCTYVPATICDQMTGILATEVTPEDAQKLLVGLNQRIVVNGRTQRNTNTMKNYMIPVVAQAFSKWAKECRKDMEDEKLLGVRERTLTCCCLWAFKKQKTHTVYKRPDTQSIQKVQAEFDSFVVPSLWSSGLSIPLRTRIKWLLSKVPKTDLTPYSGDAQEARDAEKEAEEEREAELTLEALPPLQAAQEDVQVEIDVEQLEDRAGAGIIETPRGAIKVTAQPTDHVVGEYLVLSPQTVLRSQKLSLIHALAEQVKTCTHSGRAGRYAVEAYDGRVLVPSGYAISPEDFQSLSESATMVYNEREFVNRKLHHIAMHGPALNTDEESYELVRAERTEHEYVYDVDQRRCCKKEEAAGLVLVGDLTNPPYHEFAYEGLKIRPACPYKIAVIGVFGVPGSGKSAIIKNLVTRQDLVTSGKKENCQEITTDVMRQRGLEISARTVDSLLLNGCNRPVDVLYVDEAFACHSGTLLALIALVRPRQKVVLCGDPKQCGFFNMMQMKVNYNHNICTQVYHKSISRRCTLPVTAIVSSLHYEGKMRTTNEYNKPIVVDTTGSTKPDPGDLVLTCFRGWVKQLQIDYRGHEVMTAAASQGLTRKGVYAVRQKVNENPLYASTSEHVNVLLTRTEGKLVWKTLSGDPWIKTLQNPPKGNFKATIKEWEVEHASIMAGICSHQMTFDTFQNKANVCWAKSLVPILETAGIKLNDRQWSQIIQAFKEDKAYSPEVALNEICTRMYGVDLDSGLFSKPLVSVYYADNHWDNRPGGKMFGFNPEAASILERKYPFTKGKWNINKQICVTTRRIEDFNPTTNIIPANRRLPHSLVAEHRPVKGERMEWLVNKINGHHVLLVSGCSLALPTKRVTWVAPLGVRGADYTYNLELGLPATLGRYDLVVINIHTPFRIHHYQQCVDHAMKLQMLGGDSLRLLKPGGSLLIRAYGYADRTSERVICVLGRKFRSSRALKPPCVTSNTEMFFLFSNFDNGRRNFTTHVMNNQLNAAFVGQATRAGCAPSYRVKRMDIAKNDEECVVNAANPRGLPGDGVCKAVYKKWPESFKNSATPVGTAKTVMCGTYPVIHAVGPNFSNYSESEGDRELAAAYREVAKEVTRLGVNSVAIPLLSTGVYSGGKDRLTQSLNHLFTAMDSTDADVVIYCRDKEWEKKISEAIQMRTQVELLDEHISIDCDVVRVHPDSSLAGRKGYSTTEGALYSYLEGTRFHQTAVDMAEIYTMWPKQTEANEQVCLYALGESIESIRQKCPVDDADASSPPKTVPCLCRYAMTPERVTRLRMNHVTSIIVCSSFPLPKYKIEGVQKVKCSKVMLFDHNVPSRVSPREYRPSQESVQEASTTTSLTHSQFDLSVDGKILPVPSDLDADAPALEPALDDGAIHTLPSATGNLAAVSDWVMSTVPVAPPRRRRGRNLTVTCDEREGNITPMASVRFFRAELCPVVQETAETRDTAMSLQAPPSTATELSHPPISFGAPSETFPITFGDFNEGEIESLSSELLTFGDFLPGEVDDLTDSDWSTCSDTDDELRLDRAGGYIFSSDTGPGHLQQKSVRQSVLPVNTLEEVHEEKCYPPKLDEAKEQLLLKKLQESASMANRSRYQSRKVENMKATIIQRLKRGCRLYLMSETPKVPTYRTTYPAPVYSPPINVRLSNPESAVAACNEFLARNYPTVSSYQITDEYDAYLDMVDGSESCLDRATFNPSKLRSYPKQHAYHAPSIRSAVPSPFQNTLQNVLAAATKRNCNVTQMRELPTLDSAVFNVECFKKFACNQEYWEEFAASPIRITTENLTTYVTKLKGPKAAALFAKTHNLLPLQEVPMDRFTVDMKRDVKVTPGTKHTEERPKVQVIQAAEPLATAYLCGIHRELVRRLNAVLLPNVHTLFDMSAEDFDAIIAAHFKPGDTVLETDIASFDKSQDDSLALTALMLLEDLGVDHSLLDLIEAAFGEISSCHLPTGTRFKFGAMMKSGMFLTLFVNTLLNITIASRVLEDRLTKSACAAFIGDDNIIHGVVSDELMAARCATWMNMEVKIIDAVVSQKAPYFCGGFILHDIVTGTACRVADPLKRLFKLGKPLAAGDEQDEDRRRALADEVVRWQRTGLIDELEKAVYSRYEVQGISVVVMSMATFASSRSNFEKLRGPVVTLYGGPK
From the text: PI: Natalia J. Martinez Ph.D. National Center for Advancing Translational Sciences (NCATS), National Institute of Health (NIH), Rockville, Maryland Chikungunya virus (CHIKV) is a mosquito-borne RNA virus that has emerged as one of the most important global arboviral threats in the last decade. Although the first CHIKV vaccine has recently been FDA approved for use in healthy adults at increased risk, to date, there are no available antiviral drugs for CHIKV infection. CHIKV nsP2 protease plays a crucial role in the processing of the viral polypeptide precursor to release enzymes required for viral replication, thus making it a promising drug target for antiviral discovery. Here, we established a high-throughput pipeline to identify small molecule inhibitors of nsP2 proteolytic activity. The pipeline is composed of a suite of 1,536-well in vitro assays to support quantitative high-throughput (qHTS) screening campaigns. Specifically, we developed a fluorescence resonance energy transfer (FRET)-based assay using a fluorogenic peptide substrate encompassing an endogenous cleavage site and purified recombinant protease domain (nsP2pro). Using this assay, we interrogated ~37,000 small molecules, including those in drug repurposing libraries as well as chemically diverse and medicinal chemistry-friendly compounds. Hits were selected for follow-up validation against full-length nsP2 and an additional peptide. FRET-based 1,536-well assays for papain, hepatitis C virus NS3-4A, and human furin proteases were implemented to characterize compound selectivity. […] Novel compounds were identified to be potential nsP2 inhibitors and molecular docking analyses were performed to explain the binding mode of selected hits. In vitro antiviral activity was evaluated for a subset of compounds using a high-throughput CHIKV infection assay. To our knowledge, the pipeline presented here is unprecedented for CHIKV antiviral discovery research.
PROTOCOL TABLE (as described by Inglese J, Shamu CE and Guy RK. 2007) SEQUENCE No. (e.g., 1, 2, 3, etc.); […] (e.g., Cells, Incubation, Reagent, etc.); VALUE; DESCRIPTION. 1; Control / Compound; 20 nL; Echo 655 acoustic dispenser, Greiner 1536-well solid bottom black plate. 2; Enzyme; 4 uL; BioRAPTR FRD liquid dispenser (Beckman Coulter). 3; Incubation; 15 min; room temperature. 4; Reagent; 4 uL; 2.5 uM Peptide 2 substrate. 5; Incubation; 1 hr; room temperature. 6; Detection; Fluorescence; WiewLux microplate reader (PerkinElmer), 525 nm excitation, 598/25 nm emission. NOTES (numbers refer to sequence numbers above). 1. Briefly, 20 nL DMSO, positive control ZnAc (20nM final concentration), and test compounds were transferred into a 1,536-well solid bottom black plate (789176-F, Greiner One) via Echo 655 acoustic dispenser (Beckman Coulter). For primary screens, compounds were tested at 7 concentrations, 1:3 dilution points ranging from 25 uM to 34 nM. Follow-up confirmatory screens were carried out at 11 concentrations, 1:3 dilution points from 25 uM to 0.42 nM. 2. Four uL nsP2pro enzyme mix (150 nM final concentration) in 10 mM Tris-HCl pH 8.0 with 0.01% Tween 20 assay buffer was dispensed into the plate using a BioRAPTR FRD liquid dispenser (Beckman Coulter). 3. The plate was incubated at room temperature (protected from light) for 15 min 4. Four microliter of peptide 2 substrate (2.5 uM final concentration) in assay buffer was added to the plate. 5. After 1 hour, plates were immediately read on a ViewLux high-throughput CCD imager (Exposure = 10 sec, Gain = High, Speed = Slow, Binning = 2X). The above assay was also incorporated in the NCATS HTS facility41, which allowed for robotic liquid and compound dispensing, microplate handling, and fluorescence reading.. REFERENCE: Inglese J, Shamu CE and Guy RK, Reporting data from high throughput screening of small molecule libraries, Nature Chemical Biology, 2007, 3(8): 438-441. doi.org/10.1038/nchembio0807-438.
% is set by controls: 0 for no effect and ±100 for the full control effect; potency is the fitted concentration of half-maximal effect.

Structure (SMILES)	activity change, negative = inhibition	outcome	Potency
O=C(CCc1cn(Cc2ccc(F)cc2)c2ccccc12)NC1CCCCC1	-6.32%	–	–
COc1ccc(CCNS(=O)(=O)c2cc(-c3cc(C)no3)ccc2C)cc1OC	–	inactive	–
CN(C(=O)c1ccc2c(c1)N(Cc1cccc(Cl)c1)C(=O)c1ccccc1S2=O)C1CCCCC1 (stereo not given)	-7.42%	–	–
O=C(Cn1nc2c(cc1=O)CCCCC2)NC1CCN(C(=O)c2cc3ccccc3[nH]2)CC1	4.65%	–	–
Cc1nc(CNC(=O)[C@H]2CCC[C@@H](O)C2)nc2c1CCCC2	–	inactive	–
CCOC(=O)c1ccc(NC(=O)c2c(NCc3cccc(OC)c3)sc3c2CCC3)cc1	-14.3%	–	–
COc1ccc(Cc2nc3ccc(C(=O)NCc4ccccc4Cl)cc3o2)cc1	-15.7%	–	–
O=C(Cn1c(=O)n(-c2ccc(F)cc2)c(=O)c2sccc21)Nc1cccc(C(F)(F)F)c1	–	inactive	–
CC(=O)c1ccc(NS(=O)(=O)c2ccc(-c3cc(C)no3)s2)cc1	-10.1%	–	–
COc1ccc(CCn2cc3c(c2-c2ccc(Br)cc2)c(=O)n(C)c(=O)n3C)cc1OC	-19.2%	–	–
CN(Cc1ccccc1)C(=O)c1cn(C)c2ccc(S(=O)(=O)N(C)C3CCCCC3)cc2c1=O	-8.33%	–	–
C/C(=C\CC[C@@H](C)[C@H]1CC(O)[C@@]2(C)C3CC[C@H]4C(C)(C)[C@@H](OC5OCC(O)C(O)C5OC5OC(CO)C(O)C(O)C5O)CC[C@@]45C[C@@]35CC(O)[C@]12C)C(=O)O (stereo not given in full)	-6.9% [at 10 µM]	–	–
COc1ccc(N2Cc3cccc(C(=O)O)c3C2=O)cc1OC	-3.96%	–	–
CC1CCC2(C)C(CC(O)C(O)C23CO3)C1(C)CCC1=CC(O)OC1=O (stereo not given)	-4.36%	–	–
Cc1ccc(OCCn2c(CCNC(=O)c3ccccc3)nc3ccccc32)cc1	–	inactive	–
CCOC(=O)c1c(S(=O)(=O)NCC(=O)Nc2ccc(Cl)c(C(F)(F)F)c2)c(C)n(C)c1C	-19.1%	–	–
CCOc1ccc(NC(=O)c2c(NC(=O)Cc3ccccc3)sc3c2CCCCC3)cc1	–	–	8.91 µM (active)
Cc1ccc(NC(=O)CSc2nc3c(c(=O)[nH]2)CN(Cc2ccc4c(c2)OCO4)CC3)cc1C	-21.7%	–	–
O=C(O)c1ccc(CSc2nc3cccnc3n2Cc2cccc(F)c2)cc1	-15.8%	–	–
O=C(CC1N=C2c3ccccc3N=C(SCc3cccc(Cl)c3)N2C1=O)NCc1ccc2c(c1)OCO2 (stereo not given)	-20.2%	–	–
CCC(=O)N1CCc2cc(S(=O)(=O)NC(Cc3ccccc3)C(=O)NCc3ccc(C)cc3)ccc21 (stereo not given)	-26.4%	–	–
CCCC12CN3CC(CCC)(CN(C1)C3c1c[nH]c3ccc(OC)cc13)C2=O (stereo not given)	8.29%	–	–
Cc1nn(C(C)C(=O)NCCc2ccccc2)c(=O)c2c1sc1ccccc12 (stereo not given)	-15.8%	–	–

Structure (SMILES)	activity change, negative = inhibition	outcome	Potency
Cc1nc(C)c(-c2ccc3ncnc(N(C)Cc4sccc4C)c3c2)s1	–	inactive	–
CCOC(=O)c1cc2c(=O)n3ccccc3nc2n(CCCOC)c1=NC(=O)C(C)Oc1ccccc1 (stereo not given)	-15%	–	–
O=S(=O)(NCCc1noc(-c2ccccc2)n1)c1ccc2c(c1)OCCO2	-3.1%	–	–
COc1ccc(NC(=O)CSc2nnc(-c3nnn(-c4ccc(F)cc4)c3C)o2)cc1	-14.4%	–	–
NC(=O)c1noc([C@H](CCCC2CCCCC2)CC(=O)NO)n1	-15.7%	–	–
COc1ccc(C2=Nn3c(nnc3-c3ccccc3O)SC2)cc1	2.77%	–	–
Cc1cnn(CCC(=O)N2CCC3(CCNCC3)CC2)c1	-10.6%	–	–
O=C(N[C@@H]1CCOC[C@H]1OCCO)c1ccc2c(c1)ncn2CCO	-3.4%	–	–
C[C@@H]1O[C@@H](O[C@@H]2[C@@H](O)[C@H](O[C@@H]3[C@@H](O)[C@@H](O)[C@H](O[C@H]4[C@H](OC(=O)[C@]56CCC(C)(C)C[C@H]5C5=CCC7[C@@]8(C)C[C@H](O)[C@H](O[C@@H]9O[C@@H](C)[C@H](O)[C@@H](O)[C@H]9O)[C@@](C)(CO)C8CC[C@@]7(C)[C@]5(C)C[C@H]6O)O[C@H](C)[C@H](O)[C@@H]4O)O[C@H]3C)OC[C@H]2O)[C@H](O)[C@H](O)[C@H]1O (stereo not given in full)	10.2% [at 5.1 µM]	–	–
COc1ncccc1-c1cc(-c2cn[nH]c2)c2cncn2c1	–	inactive [at 39.2 µM]	–
COC(=O)c1c(NC(=O)CCCOc2ccccc2)sc2c1CCC(C)C2 (stereo not given)	-57.2%	–	–
C=CC1C(OC2OC(CO)C(O)C(O)C2O)OC=C(C(=O)OC)C1CC1CC(=O)CC(CCc2ccc(O)cc2)O1 (stereo not given)	7.34% [at 10 µM]	–	–
CCOc1ccc(CNC(=O)c2ccc3nc(CC)c(CC)nc3c2)cc1OC	-2.04%	–	–
Cc1cc(C)nc(NS(=O)(=O)c2ccc(NC(=O)c3cc(=O)c4ccc(C)c(C)c4o3)cc2)n1	-9.45%	–	–
COC(=O)CC[C@@H](C)C1CCC2C3CCC4C[C@H](OC(C)=O)CCC4(C)C3C[C@H](O)C21C (stereo not given in full)	6.27%	–	–
Cc1ccc(C(=O)NC2CCN(C#N)CC2)cc1	-7.02%	–	–
O=C(CN1CCOC1=O)N1CCn2nc(C(O)Cc3ccccc3)cc2C1 (stereo not given)	-4.53%	–	–
Fc1ccc(CSc2nc(NCc3ccccc3)c3ccccc3n2)cc1	3.47%	–	–
Cc1cccc(OCCCC(=O)Nc2sc3c(c2C(N)=O)CCC(C)C3)c1 (stereo not given)	-11.5%	–	–
O=C(NCc1ccc(Cl)cc1)c1cc(-c2ccc[nH]2)n[nH]1	–	–	8.91 µM (active)
CC1=C[C@@H](CNC2CCOCC2)[C@H](C(C)C)C[C@H]1Cc1nc2ccc(F)cc2[nH]1	3.26% [at 39.2 µM]	–	–
COc1ccc(Cc2ncc3c(n2)CN(C(=O)c2ccc(OC)c(O)c2)C3)cc1	4.72%	–	–
